Our source for the binding signal values is publication PMC7862700, “An all-to-all approach to the identification of sequence-specific readers for epigenetic DNA modifications on cytosine”.

Test in all cases: DAPPL (digital affinity profiling via proximity ligation, sequencing); 10 mM Tris-HCl pH 7.5, 50 mM NaCl, 1 mM DTT, 4% glycerol, room temperature, 30 min; GST-TFs on glutathione beads, 16-mer random dsDNA library, 0.1% formaldehyde crosslink after washing; high values mean tight binding
Holding throughout (settings): protein: recombinant; tags: N-terminal GST; dsDNA, one strand shown

The target in one experiment is T1, FLI1 (Homo sapiens, UniProt Q01543 1-452).
T1 sequence: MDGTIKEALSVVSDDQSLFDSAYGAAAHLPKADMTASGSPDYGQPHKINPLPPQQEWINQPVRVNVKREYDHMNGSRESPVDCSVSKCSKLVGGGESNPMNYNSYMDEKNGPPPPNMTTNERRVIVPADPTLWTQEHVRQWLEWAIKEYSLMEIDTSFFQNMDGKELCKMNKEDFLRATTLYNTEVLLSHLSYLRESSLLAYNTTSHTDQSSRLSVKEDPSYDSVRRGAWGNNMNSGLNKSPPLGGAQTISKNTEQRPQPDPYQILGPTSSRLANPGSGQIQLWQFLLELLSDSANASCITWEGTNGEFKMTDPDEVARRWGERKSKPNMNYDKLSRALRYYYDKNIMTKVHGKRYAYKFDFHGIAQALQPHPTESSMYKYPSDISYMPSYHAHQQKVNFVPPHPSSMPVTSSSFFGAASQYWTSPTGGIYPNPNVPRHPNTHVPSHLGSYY
Put shortly: (§1)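 In yeast, human transcription factors were expressed with a GST fusion, then pulled down on glutathione beads and given DNA barcodes. Pooled with a tag-only sample, they were exposed to 200 nmole of a 16-mer random double-stranded DNA library (Tris/NaCl/DTT/glycerol buffer, room temperature, 30 min), washed, crosslinked with 0.1% formaldehyde, proximity-ligated using BsaI/T4 ligase for 1 h at 37 °C, PCR-amplified and read on an Illumina NextSeq500. Each hexamer's frequency of reads for a factor, divided by the matching frequency for the tag-only sample, gives the binding signal.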

The target of the next experiment is T2, ELK1 (Homo sapiens, UniProt P19419 1-428).
T2 sequence: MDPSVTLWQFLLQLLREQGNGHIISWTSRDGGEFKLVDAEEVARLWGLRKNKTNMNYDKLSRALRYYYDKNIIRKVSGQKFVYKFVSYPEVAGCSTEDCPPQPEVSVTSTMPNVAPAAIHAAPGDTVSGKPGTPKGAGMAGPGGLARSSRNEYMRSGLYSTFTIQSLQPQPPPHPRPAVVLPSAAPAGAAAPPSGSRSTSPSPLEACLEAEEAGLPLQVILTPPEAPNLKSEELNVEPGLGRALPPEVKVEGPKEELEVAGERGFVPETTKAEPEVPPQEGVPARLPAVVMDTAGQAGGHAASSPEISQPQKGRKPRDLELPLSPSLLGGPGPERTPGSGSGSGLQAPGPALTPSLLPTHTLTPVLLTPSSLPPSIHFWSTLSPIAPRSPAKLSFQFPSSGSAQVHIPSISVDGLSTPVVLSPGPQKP
Put shortly:
as §1

For the next experiment, the target named is T3, GABPA (Homo sapiens, UniProt Q06546 1-454).
T3 sequence: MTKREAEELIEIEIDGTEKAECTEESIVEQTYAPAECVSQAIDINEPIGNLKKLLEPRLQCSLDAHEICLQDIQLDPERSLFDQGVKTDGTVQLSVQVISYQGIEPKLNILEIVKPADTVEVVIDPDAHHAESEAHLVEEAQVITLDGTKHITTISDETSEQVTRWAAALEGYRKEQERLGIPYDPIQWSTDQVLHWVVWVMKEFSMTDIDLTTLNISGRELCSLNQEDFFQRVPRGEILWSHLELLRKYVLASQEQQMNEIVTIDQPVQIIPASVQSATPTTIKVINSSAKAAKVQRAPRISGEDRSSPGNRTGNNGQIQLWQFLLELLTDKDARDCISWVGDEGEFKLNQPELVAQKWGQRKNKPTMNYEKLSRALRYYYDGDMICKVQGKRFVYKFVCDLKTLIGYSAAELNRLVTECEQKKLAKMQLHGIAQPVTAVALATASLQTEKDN
Put shortly:
as §1

The target of another experiment is T4, ERG (Homo sapiens, UniProt P11308 1-479).
T4 sequence: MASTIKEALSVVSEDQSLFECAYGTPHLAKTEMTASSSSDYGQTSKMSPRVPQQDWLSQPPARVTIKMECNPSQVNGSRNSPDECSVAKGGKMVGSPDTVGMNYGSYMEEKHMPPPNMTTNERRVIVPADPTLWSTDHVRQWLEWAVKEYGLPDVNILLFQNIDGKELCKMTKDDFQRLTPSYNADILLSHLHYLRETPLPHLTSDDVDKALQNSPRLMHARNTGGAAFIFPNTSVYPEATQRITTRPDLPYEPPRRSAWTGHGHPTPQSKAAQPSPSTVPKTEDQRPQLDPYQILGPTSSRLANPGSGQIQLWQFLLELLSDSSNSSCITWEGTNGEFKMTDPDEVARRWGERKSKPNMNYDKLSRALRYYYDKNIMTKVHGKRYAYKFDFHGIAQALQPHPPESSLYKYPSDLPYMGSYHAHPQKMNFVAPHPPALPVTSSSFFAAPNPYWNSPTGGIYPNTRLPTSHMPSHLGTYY
Put shortly:
as §1

Another experiment addresses ELF1 (Homo sapiens, UniProt P32519 1-619). Put shortly:
as §1

For a further experiment, the target named is T5, EHF (Homo sapiens, UniProt Q9NZC4 1-300).
T5 sequence: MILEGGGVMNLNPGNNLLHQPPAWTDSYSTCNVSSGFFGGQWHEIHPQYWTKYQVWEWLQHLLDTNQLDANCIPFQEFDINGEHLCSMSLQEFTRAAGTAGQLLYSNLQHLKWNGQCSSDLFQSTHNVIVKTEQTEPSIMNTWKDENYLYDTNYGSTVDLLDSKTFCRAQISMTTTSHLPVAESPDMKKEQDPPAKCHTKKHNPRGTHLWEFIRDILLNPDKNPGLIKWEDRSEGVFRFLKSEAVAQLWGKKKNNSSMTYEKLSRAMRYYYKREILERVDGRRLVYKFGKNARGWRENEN
Put shortly:
as §1

Another experiment concerns the target SPI1 (Homo sapiens, UniProt P17947 1-270). Put shortly:
as §1

For a further experiment, the target named is SPIB (Homo sapiens, UniProt Q01892 1-262). Put shortly: as §1
Sequence of SPIB (Q01892 whole entry): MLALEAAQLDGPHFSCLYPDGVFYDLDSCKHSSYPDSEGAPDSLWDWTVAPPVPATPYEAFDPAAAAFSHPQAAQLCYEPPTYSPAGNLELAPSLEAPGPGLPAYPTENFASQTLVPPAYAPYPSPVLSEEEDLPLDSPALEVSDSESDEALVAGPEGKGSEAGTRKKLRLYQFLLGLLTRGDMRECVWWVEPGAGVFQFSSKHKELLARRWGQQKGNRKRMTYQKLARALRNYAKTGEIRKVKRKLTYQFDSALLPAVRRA
Another experiment deals with T6, ELK3 (Homo sapiens, UniProt P41970 1-407).
T6 sequence: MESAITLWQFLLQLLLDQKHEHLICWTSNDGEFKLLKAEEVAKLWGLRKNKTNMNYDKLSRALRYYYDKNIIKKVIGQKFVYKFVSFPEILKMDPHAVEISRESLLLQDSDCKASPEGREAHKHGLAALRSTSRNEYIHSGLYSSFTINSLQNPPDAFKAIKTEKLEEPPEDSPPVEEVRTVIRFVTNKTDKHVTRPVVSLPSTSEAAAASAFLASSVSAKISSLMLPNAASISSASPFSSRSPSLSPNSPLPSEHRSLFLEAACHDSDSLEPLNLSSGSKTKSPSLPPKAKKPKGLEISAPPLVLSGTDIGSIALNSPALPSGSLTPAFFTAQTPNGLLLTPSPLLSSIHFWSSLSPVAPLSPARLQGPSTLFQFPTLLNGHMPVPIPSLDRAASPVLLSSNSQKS
Put shortly:
as §1

Sequence of ELF1 (P32519 whole entry): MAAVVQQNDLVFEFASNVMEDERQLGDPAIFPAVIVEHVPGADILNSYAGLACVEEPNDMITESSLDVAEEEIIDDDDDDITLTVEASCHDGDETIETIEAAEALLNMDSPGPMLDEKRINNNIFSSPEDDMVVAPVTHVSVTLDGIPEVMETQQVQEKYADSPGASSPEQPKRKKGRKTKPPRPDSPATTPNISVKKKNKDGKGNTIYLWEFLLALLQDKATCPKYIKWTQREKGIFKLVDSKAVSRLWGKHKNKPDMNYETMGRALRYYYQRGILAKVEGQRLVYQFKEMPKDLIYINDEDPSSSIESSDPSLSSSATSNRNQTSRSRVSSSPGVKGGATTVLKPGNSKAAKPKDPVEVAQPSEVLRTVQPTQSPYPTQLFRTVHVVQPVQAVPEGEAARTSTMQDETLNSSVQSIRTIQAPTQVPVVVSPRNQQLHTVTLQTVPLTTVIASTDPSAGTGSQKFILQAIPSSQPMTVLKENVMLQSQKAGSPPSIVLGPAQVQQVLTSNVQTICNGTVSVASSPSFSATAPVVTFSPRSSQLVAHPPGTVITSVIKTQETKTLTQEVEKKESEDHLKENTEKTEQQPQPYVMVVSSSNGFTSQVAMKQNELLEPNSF

On to AATACA, for which the binding signal in the experiment with FLI1 is 1.28 fold enrichment (6-mer frequency, TF over GST control); in the experiment with ELK1, 1.3 fold enrichment (6-mer frequency, TF over GST control); with GABPA, 1.38 fold enrichment (6-mer frequency, TF over GST control); with ERG it was 1.33 fold enrichment (6-mer frequency, TF over GST control); with ELF1, 1.35 fold enrichment (6-mer frequency, TF over GST control); with EHF, 1.3 fold enrichment (6-mer frequency, TF over GST control). For the same sequence, the binding signal is 1.28 fold enrichment (6-mer frequency, TF over GST control) with SPI1; 1.31 fold enrichment (6-mer frequency, TF over GST control) with SPIB; 1.27 fold enrichment (6-mer frequency, TF over GST control) with ELK3.
Take CTTCTT: the binding signal with FLI1 is 1.44 fold enrichment (6-mer frequency, TF over GST control); with ELK1 it was 1.58 fold enrichment (6-mer frequency, TF over GST control); in the experiment with GABPA, 1.5 fold enrichment (6-mer frequency, TF over GST control); with ERG, 1.63 fold enrichment (6-mer frequency, TF over GST control); with ELF1, 1.65 fold enrichment (6-mer frequency, TF over GST control); with EHF, 1.53 fold enrichment (6-mer frequency, TF over GST control). Also, the binding signal was 1.61 fold enrichment (6-mer frequency, TF over GST control) in the experiment with SPI1; 1.44 fold enrichment (6-mer frequency, TF over GST control) with SPIB; 1.61 fold enrichment (6-mer frequency, TF over GST control) in the experiment with ELK3.
As to ATGCAT, the binding signal with FLI1 is 1.21 fold enrichment (6-mer frequency, TF over GST control); with ELK1, 1.21 fold enrichment (6-mer frequency, TF over GST control); with GABPA, 1.22 fold enrichment (6-mer frequency, TF over GST control); with ERG it was 1.16 fold enrichment (6-mer frequency, TF over GST control); with ELF1 it was 1.16 fold enrichment (6-mer frequency, TF over GST control); with EHF, 1.22 fold enrichment (6-mer frequency, TF over GST control). Further, the binding signal with SPI1 was 1.18 fold enrichment (6-mer frequency, TF over GST control); with SPIB, 1.19 fold enrichment (6-mer frequency, TF over GST control); in the experiment with ELK3 it was 1.29 fold enrichment (6-mer frequency, TF over GST control).
As to CTACGG, the binding signal is 1.19 fold enrichment (6-mer frequency, TF over GST control) with FLI1; 1.27 fold enrichment (6-mer frequency, TF over GST control) with ELK1; 1.22 fold enrichment (6-mer frequency, TF over GST control) with GABPA; 1.21 fold enrichment (6-mer frequency, TF over GST control) in the experiment with ERG; 1.29 fold enrichment (6-mer frequency, TF over GST control) with ELF1; 1.31 fold enrichment (6-mer frequency, TF over GST control) in the experiment with EHF. Further, the binding signal was 1.24 fold enrichment (6-mer frequency, TF over GST control) in the experiment with SPI1; 1.28 fold enrichment (6-mer frequency, TF over GST control) with SPIB; 1.24 fold enrichment (6-mer frequency, TF over GST control) in the experiment with ELK3.
TCTGCG: the binding signal in the experiment with FLI1 was 1.12 fold enrichment (6-mer frequency, TF over GST control); with ELK1, 1.28 fold enrichment (6-mer frequency, TF over GST control); with GABPA, 1.27 fold enrichment (6-mer frequency, TF over GST control); in the experiment with ERG, 1.18 fold enrichment (6-mer frequency, TF over GST control); with ELF1, 1.2 fold enrichment (6-mer frequency, TF over GST control); with EHF it was 1.23 fold enrichment (6-mer frequency, TF over GST control). Besides, the binding signal in the experiment with SPI1 is 1.28 fold enrichment (6-mer frequency, TF over GST control); with SPIB, 1.23 fold enrichment (6-mer frequency, TF over GST control); with ELK3, 1.11 fold enrichment (6-mer frequency, TF over GST control).
Consider TCTAAG, for which the binding signal with FLI1 was 1.22 fold enrichment (6-mer frequency, TF over GST control); with ELK1, 1.19 fold enrichment (6-mer frequency, TF over GST control); with GABPA, 1.3 fold enrichment (6-mer frequency, TF over GST control); with ERG, 1.2 fold enrichment (6-mer frequency, TF over GST control); with ELF1 it was 1.29 fold enrichment (6-mer frequency, TF over GST control); with EHF it was 1.28 fold enrichment (6-mer frequency, TF over GST control). The binding signal with SPI1 is 1.17 fold enrichment (6-mer frequency, TF over GST control); with SPIB, 1.28 fold enrichment (6-mer frequency, TF over GST control); with ELK3, 1.22 fold enrichment (6-mer frequency, TF over GST control).
For TATATA, the binding signal in the experiment with FLI1 is 1.23 fold enrichment (6-mer frequency, TF over GST control); with ELK1, 1.37 fold enrichment (6-mer frequency, TF over GST control); in the experiment with GABPA it was 1.26 fold enrichment (6-mer frequency, TF over GST control); in the experiment with ERG, 1.3 fold enrichment (6-mer frequency, TF over GST control); in the experiment with ELF1, 1.32 fold enrichment (6-mer frequency, TF over GST control); with EHF it was 1.32 fold enrichment (6-mer frequency, TF over GST control). For the same sequence, the binding signal was 1.21 fold enrichment (6-mer frequency, TF over GST control) with SPI1; 1.49 fold enrichment (6-mer frequency, TF over GST control) in the experiment with SPIB; 1.17 fold enrichment (6-mer frequency, TF over GST control) in the experiment with ELK3.
